Screening data deposited in PubChem BioAssay by National Center for Advancing Translational Sciences (NCATS).
Sampled rows, rich in hits. Any-hit rate of the full collection: about 7.5%.
FMDV antiviral – blocks foot and mouth disease virus; 410,000 tested, 1.2% active; FMDV antiviral cell-based qHTS; Potency, µM (series often up to 57.9 µM), for the others: at the top dose activity change, negative = inhibition, most hits filed as inhibitors; AID 1159524; calls by dose curve; tested in HEK293T cells; also: read-out not given here; potency is read from the fitted curve at half-maximal effect; nearly all actives have a fitted effect of over 45% in size
Vaccinia mCherry – inhibitors of vaccinia virus infection (mCherry reporter signal); 310,000 tested, 0.63% active; Potency, µM (top dose mostly 36.5 µM), for inactives: at the top dose activity change, negative = inhibition, actives largely listed as inhibitors; AID 720579; Vaccinia virus mCherry reporter infection, fluorescence; calls by dose curve; tested in A549 cells; also: potency is read from the fitted curve at half-maximal effect; nearly all actives have a fitted effect of over 35% in size
HCV inhibitor – blocks hepatitis C virus; Huh7.5.1 HCVcc-Cre infection, luciferase reporter, 44 h; Potency, µM (top dose mostly 41.8 µM), for inactives: top-dose activity change, negative = inhibition, hits mostly inhibitors; 340,000 tested, 3.4% active; AID 651820; also: potency is read from the fitted curve at half-maximal effect
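Cells (1,000/well) were plated 4 h before compound, then infected with HCVcc-Cre virus (~0.5 moi). After 44 h further culture, infection was read as luciferase luminescence following a 15 min substrate incubation at room temperature.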
HCMV antiviral – blocks human cytomegalovirus replication. HFF cells, HCMV-luciferase reporter, 72 h; active compounds read low. activity change, negative = inhibition, % at 57.5 µM. 410,000 tested, 4.5% active. AID 1259415; in the data active = activity change below about -60%; inconclusive = no clear call, values can overlap the other calls; inactive = above about -39%
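Human foreskin fibroblasts infected with luciferase-reporter HCMV at MOI 1 PFU/cell, compounds at two doses. Luciferase measured 72 h post infection; normalized to buffer-only basal and Salinomycin (10uM) controls.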
Vaccinia Venus – vaccinia inhibition (Venus reporter). Vaccinia virus Venus reporter expression, fluorescence. Potency, µM (top dose mostly 36.5 µM), without a hit: at the top dose activity change, negative = inhibition, actives largely listed as inhibitors. 330,000 tested, 0.46% active; calls by dose curve; tested in A549 cells; also: potency is read from the fitted curve at half-maximal effect; nearly all actives have a fitted effect of over 30% in size
Giardia FBPA inh – blocks Giardia fructose-bisphosphate aldolase activity; purified Giardia FBPA; A8B2U2; 290,000 tested, 0.71% active; Potency, µM (doses to about 59.6 µM), for inactives: at the highest dose activity, negative = inhibition, usual class: inhibitors; also: potency is read from the fitted curve at half-maximal effect; nearly all actives have a fitted effect of over 55% in size
Target sequence (A8B2U2 whole entry, looked up): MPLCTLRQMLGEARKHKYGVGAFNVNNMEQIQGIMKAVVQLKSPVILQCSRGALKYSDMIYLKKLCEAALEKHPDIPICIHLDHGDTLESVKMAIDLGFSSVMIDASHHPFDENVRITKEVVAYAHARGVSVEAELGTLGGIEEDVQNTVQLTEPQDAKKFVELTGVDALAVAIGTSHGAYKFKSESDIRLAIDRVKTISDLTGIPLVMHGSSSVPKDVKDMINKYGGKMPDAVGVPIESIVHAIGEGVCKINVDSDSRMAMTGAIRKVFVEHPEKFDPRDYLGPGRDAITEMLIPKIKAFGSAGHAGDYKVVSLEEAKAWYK
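40 nM FBPA preincubated 10 min at RT with compound (up to 57.5 uM final), then substrate plus GAPDH/TPI/NAD/arsenate coupling and diaphorase/resazurin added. Fluorescence read after 20 min at RT, 525/598 nm.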
* marks the source's active call; other numbers are inactive results; i = inactive; ? = inconclusive; . = not tested or not shown; [ ] = dose if it differs, or a comment. Unless noted, calls follow the shape of the dose curve; as a rule, active = well fitted curve in the direction sought with a large enough effect; inconclusive = small, poorly fitted or top-dose-only effect, or another doubt; inactive = no such curve, though single readings can be large; an effect the other way counts as inactive or inconclusive. % is scaled to controls: 0 for no effect and ±100 for the full control effect.

SMILES	FMDV antiviral	Vaccinia mCherry	HCV inhibitor	HCMV antiviral	Vaccinia Venus	Giardia FBPA inh
FC(F)(F)c1cc(NC(=S)Nc2ccc3ccccc3c2)cc(C(F)(F)F)c1	.	.	.	.	.	-0.2%
O=C(c1ccc2c(c1)OCO2)C1CCCN(C2CCN(CCc3ccccc3)CC2)C1 (centres undefined)	-8.3%	i	3.55µM*	-13.7	-23.8%	-7.5%
CCC[C@H](/C=C/C(=O)OCC)NC(=O)C(F)(F)F	.	.	.	-8.3	.	.
CCOC(=O)Cn1c(=O)n(C2CCCCC2)c2nc(-c3ccc(CC)cc3)nc(C(N)=O)c21	-13.4%	-15.6%	.	1.6	-21.3%	.
COCCNC(=O)C[C@@H]1C[C@H]2c3cc(NC(=O)Nc4ccc(F)cc4)ccc3O[C@H]2[C@H](CO)O1	-10.0%	i	.	8.0	-15.1%	.
CC(C)C(=O)NC(c1ccc(Cl)cc1Cl)c1ccc2cccnc2c1O (centres undefined)	24.4%	.	2.24µM*	-104.4*	.	?
COc1cccc(NC(=O)Cn2cc(C(=O)c3ccccc3)c3ccccc32)c1	-27.2%	-11.3%	.	?	-13.4%	.
CCNCc1cc(Cl)c(OCc2ccccc2)c(OCC)c1	0.0%	-20.8%	?	?	-28.5%	-0.2%
O=C(O)c1ccnc(C(=O)O)c1	-20.2%	?	.	14.7	-3.6%	1.77µM*
Cc1n[nH]c(C)c1N1C(=O)c2cccc3cc(Br)cc(c23)C1=O	-15.8%	.	4.47µM*	39.4	-17.6%	-2.4%
COc1cc(Cl)c(C)cc1NC(=O)Cc1cccs1	11.6%	-17.4%	3.55µM*	-19.2	-15.8%	5.2%
CCOc1ccccc1C(=O)Nc1c(C(=O)Nc2ccc(F)cc2)oc2ccccc12	-19.5%	-18.3%	.	-62.2*	-8.5%	.
COc1ccc(NS(=O)(=O)c2csc(C(N)=O)c2)cc1	33.7%	-27.4%	8.1%	-17.3	-6.8%	-0.7%
CN(C)C(=O)COC(=O)c1cccnc1Nc1ccccc1F	-6.1%	-7.2%	-21.1%	-16.0	-4.1%	1.1%
COc1ccccc1-c1c(C)c(C)nc(N)c1C#N	-0.8%	-21.5%	12.8%	-72.0*	-13.3%	-15.1%
Cc1cc(C)cc(NC(=O)CCn2c(=O)c3cccn3c3ccccc32)c1	?	.	3.16µM*	-14.1	.	.
COc1ccc(Nc2nc3ccccc3c(=O)s2)c(OC)c1	4.4%	.	-7.2%	-30.9	-13.7%	-14.6%
CCOC(=O)Nc1nc(-c2ccccc2)c(C(=O)c2ccc(Cl)cc2)s1	-18.2%	.	?	-67.4*	?	-1.2%
COc1cccc(CN2CCC2(C)C(=O)Nc2cccc(Oc3ccccc3)c2)c1OC (centres undefined)	-28.4%	9.9%	.	-60.8*	0.8%	.
CC(C)CCNc1nc(Nc2ccccc2)c2cnn(C)c2n1	-10.0%	i[7.34 µM]	.	51.8	-13.7%[7.34 µM]	.
O=C(Nc1ccc(S(=O)(=O)NC2=NCCCCC2)cc1)c1cccs1	14.6%	.	?	-102.0*	.	.
COCCCNCCCOc1ccc(Cl)cc1C(C)(C)C	?	-22.7%	7.08µM*	-27.4	-9.4%	-22.1%
CN(CC(=O)Nc1c(Cl)cccc1Cl)C(=O)c1ccccc1SCC(=O)N1CCCC1	-7.0%	i	10.9%	50.6	-16.4%	.
Cc1ccc(Sc2c(C=O)c3ccccc3n2C)cc1	?	.	11.2µM*	-91.1*	?	4.0%
COc1cccc(C(=O)N2c3ccc(C)cc3C(C)(c3ccccc3)CC2(C)C)c1 (centres undefined)	?	-12.8%	.	-32.7	-21.8%	.
SMILES	FMDV antiviral	Vaccinia mCherry	HCV inhibitor	HCMV antiviral	Vaccinia Venus	Giardia FBPA inh
N#CCCN(Cc1ccccc1)C(C(=O)NC1CCCCC1)c1cc2ccccc2o1 (centres undefined)	-25.3%	i	.	-60.2*	-2.8%	.
COc1ccc(CNC(=O)c2ccc(N(C)S(=O)(=O)c3ccc(C)cc3)cc2)cc1	-15.1%	-22.8%	4.47µM*	27.2	?	.
CC(=O)Nc1ccc(NC(=O)C2=COC3=NC(=O)N(Cc4ccccc4C)CCN23)cc1	.	.	.	-34.8	.	.
CN1C(=O)[C@H](Cc2ccc([N+](=O)[O-])cc2)NC1=S	4.8%	i	1.1%	-72.0*	-16.2%	1.4%
COc1ccc(/C=C/C(=O)O)cc1S(=O)(=O)N1CCC(C)CC1	1.3%	-9.1%	9.0%	2.6	-9.6%	12.5%
Cc1cc2nc(CN(Cc3ccccc3)Cc3nc4cc(C)c(C)cc4[nH]3)[nH]c2cc1C	.	.	.	-11.8	.	.
O=C(Nc1cccc(-c2ccc(N3CCCCC3)nn2)c1)C(F)(F)F	-62.4%	.	-12.9%	-4.3	.	3.0%
COc1cc(NC(=O)c2c(F)c(F)c(F)c(F)c2F)c(OC)cc1Cl	?	.	11.2µM*	2.0	.	6.3%
COc1ccc(N(C)S(=O)(=O)c2ccc(Cl)c(C(=O)NCCc3ccc(Cl)cc3)c2)cc1	-14.3%	-8.0%	10µM*	-26.5	-20.7%	-0.9%
Cc1ccc(C)c(N2CCN(C(=O)c3ccc(CS(=O)(=O)c4ccccc4C)o3)CC2)c1	?	.	?	-15.9	.	1.1%
CC(=O)OC[C@@H]1O[C@H](C/C=N\O[C@@H](C)c2cc(-c3c(C)cc(C)cc3C)no2)C=C[C@@H]1OC(C)=O	.	.	.	.	.	0.9%[12.9 µM]
CCC1(c2ccccc2)NC(=O)N(CC(=O)Nc2cc(S(=O)(=O)N3CCCCCC3)ccc2OC)C1=O (centres undefined)	-29.7%	-22.5%	14.1µM*	-11.7	?	.
Cn1c(C(=O)NCc2ccccc2Cl)cc2sc(Cl)cc21	12.5%	-10.2%	.	-62.3*	-7.4%	.
CCOC(=O)c1ccc(NC(=O)CSc2nnc(CCc3ccc(C)o3)n2-c2ccccc2)cc1	-14.0%	-29.2%	10µM*	-1.1	-16.9%	1.4%
CC(Sc1ncnc2sccc12)C(=O)Nc1ccc(S(=O)(=O)N2CCOCC2)cc1 (centres undefined)	?	15.8µM*	-27.3%	-3.8	?	.
COc1ccccc1Nc1cc(C)nc2c(C)ccc([N+](=O)[O-])c12	?	i	?	-67.3*	-11.5%	7.0%
CC(NC(=O)CSc1ncccn1)c1ccc(Cl)cc1Cl (centres undefined)	-1.8%	-18.2%	-9.3%	12.9	3.4%	2.7%
COc1ccc(-c2cc(NC(C)=O)c3ncc(-c4ccccc4)n3c2)c(OC)c1	-8.6%	i	.	-6.3	-3.3%	.
CCCCNc1cc(N2CCN(C3CCCCC3)CC2)c2noc3c2c1C(=O)c1ccccc1-3	-7.6%	-2.9%	.	31.5	149.7%	.
CS(=O)(=O)N1CCC2(CC1)CN(C(=O)Nc1ccccc1)C2	-24.6%	.	.	.	.	5.6%
CC(C)Cc1ccc(CN2CCCC(NC(=O)c3ccnn3C)C2)cc1 (centres undefined)	?	-3.7%	11.2µM*	-79.6*	-21.8%	.
